# Bioassay records: PubChem, The Scripps Research Institute Molecular Screening Center
# TTR transcr act: TTR transcription activators in neuroblastoma reporter cells, primary screen, cell-based, luminescence, SH-SY5Y, TTR promoter Gaussia luciferase; 92,000 compounds, 1.3% hits; 100% = recombinant luciferase protein wells; activation, % at 16.7 µM;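 active = activation above the mean of all tested compounds plus 3 SD, cut at about 9.5% in these data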;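 note: cells exposed to compounds for one day before reading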
# TTR inh HuH7: TTR promoter reporter inhibitors in hepatoma cells, counter-screen for TTR transcription activator project, cell-based, luminescence, HuH7 hepatoma | shares compounds with TTR transcr act | HuH7 TTR promoter-Gaussia luciferase reporter | inhibition, % at 16.7 µM | 1,100 compounds, 4% hits | AID 1117279, 2014;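 active = average inhibition above the solvent-only control wells' mean plus 3 SD, cut at about 15% in these data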;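 note: inhibitors lower well luminescence so higher value means more inhibition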
# TTR up confirm: TTR transcription activators, retest, confirmation, cell-based, luminescence, SH-SY5Y, triplicate | AID 1117280, 2014 | 1,100 tested, under 10 active | SHSY5Y TTR promoter Gaussia luciferase; 100% = purified Lucia enzyme wells, no cells | shares compounds with TTR transcr act | activation, % at 16.7 µM;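 active = mean activation above a set limit taken from the earlier primary screen, cut at about 11% in these data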
# Hits are given with their value; – = inactive. Many of the other results were omitted from the sample, so hits are more common in it than they were.
SMILES,TTR transcr act,others
CCC[C@H]1[C@@H](NC(=O)C2CCOC2)CC[C@@]23CCCN2C(=O)CCC[C@@H]13 (some centres undefined),–,
COc1cccc(NC(=O)C2CCCN2S(=O)(=O)c2ccc3c(c2)C(C)(C)C(=O)N3C)c1 (centres undefined),–,
C[C@@H]1CCN(C2CC2)S(=O)(=O)c2ccc(N3CC[C@H](O)C3)cc2O1,–,
O=C(COc1ccccc1)N=C1SC2CS(=O)(=O)CC2N1c1ccccc1 (centres undefined),–,
Cc1cc(O)c2c(C)c(CC(=O)N3CCN(C(=O)C4COc5ccccc5O4)CC3)c(=O)oc2c1 (centres undefined),9.8,TTR inh HuH7=–;TTR up confirm=–
CN1CCN(c2ccc([N+](=O)[O-])cc2C(=O)c2ccccc2)CC1,–,
Cc1cc(C)c(/C([O-])=C(/C(=S)Nc2ccc(SC(F)F)cc2)[n+]2ccccc2)cc1C,–,
O=C(NCc1cccnc1)O[C@H]1CC[C@@]23CCCN2C(=O)CCC[C@H]3C1,–,
COC(=O)c1ccccc1SC1CC(=O)N(c2ccccc2)C1=O (centres undefined),20.6,TTR inh HuH7=–;TTR up confirm=–
O=C1CCC[C@H]2C[C@H](NCc3cccc(Cl)c3)CC[C@]23CCCN13,–,
Cc1ccccc1OCC(=O)NNC(=O)CCc1ccccc1,10.2,TTR inh HuH7=–;TTR up confirm=–
Cc1ccnc(NS(=O)(=O)c2ccc(NC(=O)C3CC3)cc2)n1,–,
CC(C)(C)[C@H](NC(=O)c1cc(Cl)cc(Cl)c1)C(=O)N1CCC[C@H]1C(=O)N[C@H](C#N)CC(=O)O,–,
CC[C@@H](OP(=O)(O)[C@@H](C)N)C(=O)O,–,
Cc1cc(C)nc(NS(=O)(=O)c2ccc(NC(=O)C3CC3)cc2)n1,24,TTR inh HuH7=–;TTR up confirm=–
CC(=O)Nc1sc2c(c1-c1nc3ccccc3s1)CCCN(C(C)C)C2,–,
O=C(NCc1ccc(F)cc1)C1CCCN(S(=O)(=O)c2cccc3nonc23)C1 (centres undefined),–,
Fc1ccc(CNCc2ccc3c(c2)OCO3)cc1,–,
N#Cc1c(-c2cccc(Cl)c2)[nH]c(=S)[nH]c1=O,–,
COC(=O)C[C@@H]1CC[C@H]2[C@@H](COc3ccc(NC(=O)Nc4ccccc4Cl)cc3C(=O)N2C)O1,–,
Cc1c(C(=O)N2CCc3ccccc3C2)oc2ccc(S(=O)(=O)N3CCCCCC3)cc12,–,
O=C(Nc1c(-c2ccc(F)cc2)nc2ncccn12)C1CC1,–,
COc1ccc(CN2C(=O)c3ccnn3CC2(C)c2nnnn2-c2c(C)cccc2C)cc1 (centres undefined),–,
COC(=O)[C@]12C[C@H](CC(=O)NCc3ccc(OC)c(OC)c3)C(=O)N(Cc3ccc(Cl)cc3Cl)C1=C[C@H](C(C)C)O[C@@H]2C1CC1,–,
C[C@H]1[C@@H](OC(=O)NCCc2c[nH]c3ccccc23)CC[C@@]23CCCN2C(=O)CCC[C@@H]13,–,
SMILES,TTR transcr act,others
Cc1nn2c3ccccc3n(CCN3CCCCC3)c2nc1=O,11,TTR inh HuH7=–;TTR up confirm=–
O=C(Nc1ccc(-c2cnco2)cc1)c1ccc(Cl)cc1,–,
Cn1c(-c2cccc([N+](=O)[O-])c2)cnc1NCc1cccc([N+](=O)[O-])c1,–,
CCCCOc1ccc(C(=O)NC2CCCCN(Cc3ccccc3C)C2=O)cc1 (centres undefined),–,
COCC(=O)Nc1cc(OC)ccc1OC,–,
COC(=O)[C@]12C[C@H](CC(=O)NCCc3ccccc3OC)C(=O)N(Cc3ccc(Cl)cc3Cl)C1=C[C@H](C1CCCC1)O[C@@H]2C,–,
CC(C)NCCOCCOc1ccccc1F,11,TTR inh HuH7=–;TTR up confirm=–
c1nc(NCC2CCCCO2)c2cc(-c3ccc4c(c3)OCO4)ccc2n1 (centres undefined),–,
O=C(Nc1ccc(F)cc1)OCc1cn(Cc2ccccc2)nn1,–,
Cc1cccc(C(=O)Nc2nccs2)c1[N+](=O)[O-],40,TTR inh HuH7=–;TTR up confirm=–
CCn1c(=O)n2n(c1=O)[C@]1(C=C(C)C2)CN(Cc2ccc(OC)cc2OC)C(NC(=O)c2ccccc2)=N1,–,
O=C(NNC(=O)c1cc(F)c(F)cc1Cl)c1ccc(NS(=O)(=O)c2cccs2)cc1,–,
NC(=O)c1sc2nc(-c3ccco3)ccc2c1N,10,TTR inh HuH7=–;TTR up confirm=–
COc1ccc(-c2cnc(NCc3cc4c(cc3[N+](=O)[O-])OCO4)n2C)cc1,–,
CCn1c2ccccc2c2cc(CN3CCN(S(=O)(=O)CC)CC3)ccc21,19,TTR inh HuH7=–;TTR up confirm=–
CCCCCC(=O)NC1CCCCN(Cc2ccc(C)cc2)C1=O (centres undefined),–,
CCOc1ccc(OCCCCNC(C)(C)C)cc1,–,
Fc1cccc(F)c1Cn1ccc2ccc(-c3ccc4ccn(Cc5c(F)cccc5F)c4c3)cc21,–,
O=C1Nc2ccccc2C1=O,–,
CCOC(=O)[C@]12CCCC=C1N(Cc1ccc(OC)cc1)C(=O)[C@@H]2CC(=O)NCCCN1CCCC1=O,–,
O=C(Nc1ccccc1)c1sc(Cl)nc1-c1ccccc1,–,
CCCCCn1nnnc1C1(C)CSCC(=O)N1Cc1ccco1 (centres undefined),–,
COC(=O)[C@]12C[C@H](CC(=O)NCC34CC5CC(CC(C5)C3)C4)C(=O)N(CCC3=CCCCC3)C1=C[C@H](C1CCCC1)O[C@@H]2C,–,
COC(=O)[C@]12C[C@H](CC(=O)NCc3cccc(C(F)(F)F)c3)C(=O)N(Cc3ccco3)C1=C[C@H](C(C)C)O[C@@H]2C1CC1,–,
O=C(Cn1cnc2ccccc2c1=O)NCCC(=O)N1CCN(Cc2ccccc2)CC1,–,
SMILES,TTR transcr act,others
CC(C)CN(CCCNC(=O)CN1C(=O)COc2ccc(S(=O)(=O)N3CCC(C)CC3)cc21)CC(C)C,–,
CC(C)CNC(=O)OCc1cn(Cc2ccccc2)nn1,–,
O=C(CNS(=O)(=O)c1ccc(C(=O)N2CCOCC2)cc1)N1CCOCC1,–,
NC(=NCCc1ccccc1)NS(=O)(=O)c1cccs1,19,TTR inh HuH7=–;TTR up confirm=–
CC1O[C@@H](O[C@H](C)CC[C@@H](C)O[C@H]2OC(C)[C@@H](O)C[C@H]2O)C(O)C[C@H]1O (some centres undefined),14.3,TTR inh HuH7=–;TTR up confirm=–
CC(=O)c1ccc(N2C(=NC(=O)C3CCCO3)SC3CS(=O)(=O)CC32)cc1 (centres undefined),–,
Cc1sc2ncnc(N3CCC(C(=O)Nc4ccc(Br)cc4Br)CC3)c2c1C,–,
CCOC(=O)N1CCN(C(=O)C[C@H]2C[C@@]3(C(=O)OC)C(=C[C@H](C4CCCC4)O[C@@H]3C)N(Cc3ccco3)C2=O)CC1,–,
